In PubChem BioAssay AID652104 (National Center for Advancing Translational Sciences (NCATS), 2013) one finds Potency and growth rescue (activation) data, which are given here for 61 compounds.

In all, about 410,000 compounds went through this assay and about 7,200 (1.8%) were called active. Entries that show only a call come without a potency. About 7% were inconclusive and are not listed. This is one part of a sample in which actives are shown more often than they occur. Values without a mark were called inactive. The call rests on the fitted dose curve; in most records, active means well fitted activation curve with a large enough effect; inconclusive means small, poorly fitted or top-dose-only effect, or another doubt; inactive means no such curve, though single readings can be large or run the other way.
Potency means the concentration at half of the fitted maximal effect.

This test in a line: qHTS of TDP-43 Inhibitors. Further: nearly all actives have a fitted effect of over 50% in size. As to conditions: TDP-43 expressing yeast growth rescue, BacTiter-Glo, 24 h; series mostly up to 46.1 µM. In outline:
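Galactose-induced TDP-43 yeast, OD600=0.02, compound pinned; 24 hr, 30 deg C; BacTiter-Glo luminescence for growth. Inhibitors of TDP-43 toxicity read as activators.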
With `COc1ccc([C@H]2CC(=O)C=C(c3ccc(CO)cc3)C2)cc1`, the Potency result is “inactive”.

On to `O=S(=O)(Nc1ccc(OC(F)(F)F)cc1)c1cccc2nonc12`, for which the Potency is 11.2 µM (active).

As for `Cc1ccc2oc3c(c(=O)c2c1)C(c1ccc(O)cc1)N(Cc1ccc2c(c1)OCO2)C3=O` (stereo unspecified), the Potency entry is “inactive”.

Take `Cc1cccc(C2CC(=O)Oc3c2c(=O)n(C)c2ccccc32)c1` (stereo unspecified): the Potency entry is “inactive”.

On to `CCS(=O)(=O)c1ncc(N(Cc2ccc(F)cc2)Cc2ccco2)c(C(=O)Nc2cc(C)ccc2C)n1`, for which the Potency result was “inactive”.

For `O=C1C=C(c2cccc(Cl)c2)C[C@@H](c2ccc(F)cc2)C1`, the Potency was 22.4 µM (active).

Turning to `COc1ccc(NC(=O)c2ccco2)cc1NC(=O)COc1ccc(C)c(C)c1`, the Potency entry is “inactive”.

Consider `O=C1C(=O)N(CC2COc3ccccc3O2)c2ccccc21` (stereo unspecified), for which the Potency is 28.2 µM (active).

For `C=CCn1c(-c2ccc3[nH]c(C)c(C)c3c2)n[nH]c1=S`, the Potency entry is “inactive”.

As for `COc1ccccc1NC(=O)c1cc(S(=O)(=O)NCCc2ccccc2)ccc1F`, the Potency result is “inactive”.

With `Cc1ccc(C2CCN(C(=O)c3cnn(-c4ccccc4Cl)c3C3CCN(C(=O)OC(C)(C)C)CC3)C2)cc1` (stereo unspecified), the Potency result is “inactive”.

Turning to `Cc1ccc2c(c1)c1ncnc(N3CCc4ccccc4C3)c1n2C`, the Potency was 22.4 µM (active).

As to `COc1ccc(C=C2CCC3C(CCCC34OCCO4)C2=O)cc1` (stereo unspecified), the Potency result is “inactive”.

For the compound `CC(C)(C)OC(=O)N1CCC(c2c(C(=O)N3CCN(c4cccc(Cl)c4)CC3)cnn2-c2cccc(Cl)c2)CC1`, the Potency result is “inactive”.

With `COc1ccc(CCNC(=O)c2ccc3c(c2)nc(C)n3-c2ccc(Br)cc2)cc1OC`, the Potency result is “inactive”.

On to `CCOc1ccc(C(=O)c2cn(Cc3ccccc3OC)c3ccc(F)cc3c2=O)cc1`, for which the Potency result is “inactive”.

`COCCCNC(=S)N1CCCC(c2nc3cc(C)c(C)cc3[nH]2)C1` (stereo unspecified): the growth rescue (activation) was -14.1% [at 0.397 µM].

Regarding `CCOC(=O)Cn1c(=O)n(C2CCCCC2)c2nc(-c3cccc(OC)c3)nc(C(N)=O)c21`, the Potency result was “inactive”.

Turning to `CCN(CC)CCNc1ncnc2c1cnn2-c1cc(Cl)ccc1C`, the Potency result was “inactive”.

Turning to `Cc1ccc(Cn2c(C)c3cnn(CC(=O)NCc4ccccc4)c(=O)c3c2C)cc1`, the Potency entry was “inactive”.

`O=[N+]([O-])c1ccc2oc(-c3cccc(O)c3)nc2c1`: the Potency was 7.94 µM (active).

As to `COc1cccc(C(O)c2ncc(-c3ccc4ccccc4c3)[nH]2)c1` (stereo unspecified), the Potency result is “inactive”.

On to `Nc1c(C(=O)O)cnn1-c1ccccc1`, for which the Potency entry was “inactive”.

As for `CSc1ccc(CCNC(=O)C2CCN(c3nnc(-n4cccc4)s3)CC2)cc1`, the Potency result is “inactive”.

In the case of `CC(C)(C)NC(=O)Cn1cnc2cc([N+](=O)[O-])ccc2c1=O`, the Potency entry is “inactive”.

In the case of `COc1ccccc1-c1cc2nc(C)c(CCC(=O)NC3CCCCC3)c(C)n2n1`, the Potency result is “inactive”.

Turning to `O=C1N(Cc2ccccc2)c2ccc(Cl)cc2C1(O)c1c[nH]c2ccccc12` (stereo unspecified), the Potency entry was “inactive”.

As to `O=C(CCc1nc(CN2CCN(S(=O)(=O)c3ccc(F)cc3)CC2)no1)N1CCCCC1`, the Potency result was “inactive”.

Take `O=C(CSc1nc(Nc2ccc(F)c(F)c2)c2ccccc2n1)c1ccc(Cl)cc1`: the Potency result was “inactive”.

Consider `O=c1onc(-c2cccs2)n1Cc1ccccc1`, for which the Potency was 12.6 µM (active).

For `CCc1ccccc1NC(=O)c1cc(-c2ccc3c(c2)OCO3)on1`, the Potency entry was “inactive”.

In the case of `CCN(CC)CCN(C)C(c1ccnc2ccccc12)c1nnnn1-c1ccc2c(c1)OCCO2` (stereo unspecified), the Potency result was “inactive”.

For the compound `CCN(Cc1ccccc1)S(=O)(=O)c1ccc2c(c1)CCCN2C(C)=O`, the Potency entry is “inactive”.

For `Cc1ccc(CNC(=O)CCc2c(C)nc3nc(CNC(=O)OC(C)(C)C)nn3c2C)cc1`, the Potency result is “inactive”.

Take `CCOc1ccc(/C=N/OCC(=O)NCc2cccs2)cc1`: the Potency was 11.2 µM (active).

Turning to `O=C(Nc1cccc(-c2nc3ccccc3o2)c1)c1cccc(Br)c1`, the Potency entry is “inactive”.

Regarding `CC(C)c1ccc(NS(=O)(=O)c2ccc3[nH]cc(C(=O)NC4CCCC4)c(=O)c3c2)cc1`, the Potency result was “inactive”.

With `COc1ccc(CNC(=O)CSCc2nc(-c3ccccc3F)oc2C)cc1`, the Potency entry is “inactive”.

On to `CC(C)c1ccc(NC(=O)Cn2nnc(C(=O)NCCc3ccccc3)c2N)cc1`, for which the Potency entry is “inactive”.

In the case of `COc1cc(NC(=O)CSc2nc3nc(C)c(Cc4ccc(C)cc4)c(C)n3n2)cc(OC)c1OC`, the Potency entry is “inactive”.

For the compound `COc1ccccc1CNC(=O)C(=O)NCC(c1ccco1)S(=O)(=O)c1ccc(F)cc1` (stereo unspecified), the Potency entry was “inactive”.

Turning to `CCc1cc2c(NC3CCCC3)ncnc2s1`, the Potency is 12.6 µM (active).

With `COc1ccccc1N1CCN(c2ccc([N+](=O)[O-])nc2)CC1`, the Potency result is “inactive”.

Regarding `O=C(Nc1cccc(NC(=O)c2ccco2)c1)c1cnccn1`, the Potency is 12.6 µM (active).

Take `COc1ccccc1CCC(=O)NNC(=O)c1ccncc1`: the Potency entry was “inactive”.

As for `COc1ccc([C@H]2CC(=O)C=C(/C=C/c3ccc(Cl)cc3)C2)cc1`, the Potency entry was “inactive”.

For `COc1ccc(CNC(=O)c2ccc(-c3cccnc3)c3ccoc23)cc1OC`, the Potency entry was “inactive”.

Consider `COC(=O)c1ccc(-c2nc3cc(NC(C)=O)ccc3o2)cc1`, for which the Potency result is “inactive”.

Regarding `CCCN(CCC)CCNC(=O)c1ccc2c(c1)NC(=O)C(CS(=O)(=O)Cc1cccc(Br)c1)N2` (stereo unspecified), the Potency result is “inactive”.

For `O=S(=O)(NCCc1ccccc1)c1ccccc1`, the Potency result was “inactive”.

Take `O=C(Nc1ccc(OC(F)(F)F)cc1)C1CCCN(S(=O)(=O)c2ccc(Br)s2)C1` (stereo unspecified): the Potency entry is “inactive”.

Take `Cc1cc(=O)c2cc(C(=O)Nc3cccc(C)c3C)ccc2[nH]1`: the growth rescue (activation) is 0% [at 9.22 µM].

As for `Cc1ccccc1C(=O)Nc1nnc(S(=O)(=O)N(C)c2ccc(Cl)cc2)s1`, the Potency result was “inactive”.

Turning to `CC(=O)Nc1cc(C(=O)NCc2ccc(F)cc2)ccc1Sc1ccc(F)cc1`, the Potency was 31.6 µM (active).

Take `COc1ccc(C)cc1S(=O)(=O)NCCc1ccccc1`: the Potency result is “inactive”.

Regarding `CCCN(CCC)c1ccc(C(O)c2nnc(-c3ccccc3)o2)cc1` (stereo unspecified), the Potency result is “inactive”.

`CCCCC(=O)OC1=CN(Cc2ccccc2)S(=O)(=O)c2ccccc21`: the Potency result was “inactive”.

For `N#CCSc1nn(-c2ccc(F)cc2)c(=S)s1`, the Potency is 15.8 µM (active).

`CCCn1c2ccccc2c2cnn(CC(=O)NCC3CCN(Cc4ccc(C)cc4)CC3)c(=O)c21`: the Potency result is “inactive”.

With `Cc1ccc(Nc2c(-c3ccc(C)cc3)nc3cnccn23)cc1`, the Potency was 22.4 µM (active).

In the case of `Cc1cc2nc(-c3ccc(F)cc3)c(Cc3ccsc3)n2c(C)c1Br`, the Potency entry is “inactive”.
